Test results: the supplement of paper PMC8291772
± gives the standard error. The full ranking holds about 1,300 sequences; the median of “fluorescence a.u.” is about 420, and the highest 2% start at about 1,100. Shown is part of a subset that was picked to be rich in the highest values.

What follows are sequences tested against terminal deoxynucleotidyl transferase (calf thymus) (UniProt P06526) (assay: TdT poly-dT extension signal (Cy3 hybridisation fluorescence, uncapped minus capped) (fluorescence a.u.); higher = more efficient initiation of TdT extension). Settings: initiator chemistry: 2'-O-methyl-RNA, free 3'-OH (5'-tethered via HEG linker).
terminal deoxynucleotidyl transferase (calf thymus), sequence (P06526 whole entry): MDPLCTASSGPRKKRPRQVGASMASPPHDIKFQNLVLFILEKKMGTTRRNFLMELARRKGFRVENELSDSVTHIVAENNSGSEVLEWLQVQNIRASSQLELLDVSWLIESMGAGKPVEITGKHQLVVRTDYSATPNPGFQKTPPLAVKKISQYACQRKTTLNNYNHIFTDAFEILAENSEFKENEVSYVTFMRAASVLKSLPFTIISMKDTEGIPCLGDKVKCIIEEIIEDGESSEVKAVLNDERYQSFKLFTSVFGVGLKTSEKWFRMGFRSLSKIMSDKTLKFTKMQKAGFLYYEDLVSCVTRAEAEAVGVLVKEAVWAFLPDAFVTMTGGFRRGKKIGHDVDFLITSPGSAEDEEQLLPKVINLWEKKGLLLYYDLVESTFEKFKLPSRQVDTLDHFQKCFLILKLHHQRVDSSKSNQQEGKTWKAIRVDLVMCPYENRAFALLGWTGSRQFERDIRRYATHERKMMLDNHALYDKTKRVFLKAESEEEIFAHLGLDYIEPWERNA
Protocol: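 All mono- to pentamer 2'-O-methyl-RNA initiators were made by photolithographic in situ synthesis (3'-NPPOC amidites, reverse direction, free 3'-OH) on glass on a hexaethylene glycol linker. Each was made in uncapped and DMTr-dT-capped versions, about 11 replicates each. Arrays were extended with calf thymus TdT (0.2 U/uL), 100 uM dTTP and 0.25 mM CoCl2 for 120 min at 37 C, hybridised with an rA18-Cy3 probe and scanned at 532 nm. The value is the mean uncapped minus the mean capped signal. IDs are written 3'->5' and are reversed to 5'->3'; all nucleotides are 2'-OMe.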

Row | Sequence | TdT poly-dT extension signal
1 | CUCCG | 194 ± 14
2 | AAAGU | 535 ± 51
3 | CAGU | 512 ± 30
4 | AAUGG | 219 ± 18
5 | CUCAG | 488 ± 37
6 | AAAAA | 1140 ± 80
7 | CGAGC | 1020 ± 61
8 | CCAAC | 725 ± 53
9 | AAGGC | 1170 ± 40
10 | GCAA | 841 ± 41
11 | CGUUU | 232 ± 14
12 | GCCG | 192 ± 16
13 | CGAU | 429 ± 24
14 | UUUCA | 224 ± 24
15 | CAAG | 600 ± 36
16 | GCAG | 492 ± 30
17 | CAAAG | 703 ± 58
18 | AUCAC | 729 ± 63
19 | CACGG | 422 ± 55
20 | GACA | 349 ± 28
21 | ACAUC | 447 ± 23
22 | AAUGC | 1140 ± 77
23 | AGGAU | 433 ± 28
24 | ACAAA | 1170 ± 100
25 | CAAGG | 388 ± 18
26 | CACAU | 469 ± 23

Row | Sequence | TdT poly-dT extension signal
27 | GGCAU | 577 ± 48
28 | CAAGA | 858 ± 93
29 | GGUGC | 1450 ± 72
30 | AAUUA | 354 ± 22
31 | AUUAU | 330 ± 49
32 | GAUUA | 366 ± 28
33 | GGGCA | 291 ± 26
34 | AGAGA | 827 ± 77
35 | CCCG | 312 ± 43
36 | CUCC | 396 ± 35
37 | UUGCU | 326 ± 35
38 | GGUG | 210 ± 18
39 | UCAGC | 1040 ± 72
40 | CCAG | 470 ± 39
41 | CAUGC | 1140 ± 140
42 | AAAAG | 572 ± 40
43 | CAUGG | 217 ± 15
44 | GCCGG | 264 ± 21
45 | GCAAA | 1260 ± 170
46 | GGUGU | 484 ± 37
47 | UCAUU | 329 ± 26
48 | UUCG | 159 ± 17
49 | AGUG | 231 ± 23
50 | GGCUG | 287 ± 31
51 | CCUAG | 353 ± 33
52 | GAAA | 879 ± 110

Row | Sequence | TdT poly-dT extension signal
53 | AUAGG | 266 ± 22
54 | CGUGA | 389 ± 45
55 | UUCGA | 389 ± 32
56 | CUGUC | 440 ± 40
57 | CCAGC | 1240 ± 140
58 | UUCGU | 500 ± 42
59 | AGUGC | 1230 ± 130
60 | CUCUU | 266 ± 14
61 | UCUG | 199 ± 16
62 | GGUA | 376 ± 23
63 | ACCAG | 559 ± 61
64 | CCUGG | 221 ± 18
65 | UCACC | 396 ± 31
66 | ACCAC | 681 ± 58
67 | GGAGC | 1340 ± 130
68 | UGCGG | 324 ± 29
69 | AACCG | 293 ± 26
70 | UCGCA | 463 ± 31
71 | ACCUA | 571 ± 34
72 | UUAUA | 375 ± 34
73 | CCCCC | 425 ± 34
74 | CCAGA | 833 ± 99
75 | UAAAG | 531 ± 53
76 | UGAAA | 894 ± 54
77 | UCACG | 290 ± 31
78 | AAGG | 383 ± 41

Row | Sequence | TdT poly-dT extension signal
79 | GGAC | 724 ± 120
80 | UGCAA | 770 ± 77
81 | AAUAA | 788 ± 62
82 | AACUC | 504 ± 22
83 | CAUG | 261 ± 26
84 | GAAAG | 560 ± 51
85 | GAAAA | 1340 ± 160
86 | CGCU | 427 ± 65
87 | CCUU | 343 ± 26
88 | UUCGC | 1170 ± 79
89 | UUCAU | 442 ± 20
90 | AGAGC | 1140 ± 83
91 | GGCUU | 336 ± 21
92 | UUAGG | 271 ± 26
93 | GCCAA | 696 ± 70
94 | AUUCC | 377 ± 21
95 | CUAGC | 785 ± 76
96 | CAAA | 1010 ± 77
97 | CGGUU | 300 ± 22
98 | GGAG | 374 ± 20
99 | UAGGG | 313 ± 21
100 | CAAAA | 1140 ± 66
101 | CGGGC | 1070 ± 81
102 | CAGCA | 560 ± 60
103 | UCAGG | 384 ± 36
104 | GUAAU | 383 ± 30

Row | Sequence | TdT poly-dT extension signal
105 | CAAGC | 1300 ± 67
106 | GGGCG | 330 ± 32
107 | GACGC | 1120 ± 110
108 | CGUAU | 326 ± 32
109 | GGCUA | 621 ± 50
110 | CAGUA | 544 ± 58
111 | GCGCA | 351 ± 19
112 | GCGGA | 554 ± 28
113 | CGCUG | 264 ± 25
114 | CGUCA | 307 ± 18
115 | AGUU | 341 ± 23
116 | GCGGG | 285 ± 16
117 | CAUU | 293 ± 19
118 | AAGAU | 506 ± 39
119 | AAAG | 538 ± 32
120 | UCGAU | 402 ± 31
121 | CCGCG | 351 ± 19
122 | CCCCG | 227 ± 18
123 | GGUAG | 272 ± 28
124 | CAGCU | 361 ± 26
125 | AGGGC | 1120 ± 71
126 | UCGGU | 469 ± 22
127 | CAGGC | 1060 ± 81
128 | UGUG | 149 ± 15
129 | GUCUA | 477 ± 45
130 | CCACC | 410 ± 37

Row | Sequence | TdT poly-dT extension signal
131 | CAGUC | 521 ± 42
132 | AUGUG | 141 ± 13
133 | AGUGG | 280 ± 18
134 | GACUU | 318 ± 22
135 | UAAA | 764 ± 51
136 | UAAAA | 1190 ± 120
137 | UAACA | 312 ± 21
138 | GAUA | 432 ± 34
139 | GGGGG | 472 ± 39
140 | GCAAC | 935 ± 81
141 | GUAUG | 157 ± 12
142 | UCGC | 1140 ± 90
143 | UUUAA | 472 ± 39
144 | GGCGG | 310 ± 26
145 | AUACG | 244 ± 16
146 | AGCGA | 556 ± 38
147 | CCUA | 528 ± 39
148 | AAUAC | 583 ± 71
149 | UAGU | 371 ± 23
150 | AGGAG | 436 ± 25
151 | UCCGC | 1090 ± 36
152 | CACA | 425 ± 22
153 | CUAUA | 436 ± 37
154 | GGGC | 1320 ± 130
155 | GUCUG | 218 ± 15
156 | UCGA | 592 ± 34

Row | Sequence | TdT poly-dT extension signal
157 | AAUG | 175 ± 23
158 | GAGGC | 1040 ± 84
159 | CCCAU | 552 ± 28
160 | CAACA | 373 ± 34
161 | AGAG | 491 ± 39
162 | GACCA | 345 ± 31
163 | AACAG | 567 ± 34
164 | CAAAU | 657 ± 54
165 | CAGGU | 493 ± 28
166 | AGAA | 990 ± 120
167 | CAUGU | 374 ± 35
168 | GCCAG | 491 ± 83
169 | CCAA | 1060 ± 95
170 | CGUGC | 1220 ± 81
171 | UUUCU | 226 ± 34
172 | UUGG | 177 ± 12
173 | AACGA | 620 ± 72
174 | GGUC | 489 ± 33
175 | AUUGG | 176 ± 11
176 | UGUGC | 1360 ± 95
177 | GAACG | 310 ± 29
178 | GCGAA | 1000 ± 120
179 | ACUCG | 256 ± 14
180 | CCAAA | 1170 ± 64
181 | ACAA | 1060 ± 140
182 | UAAGG | 350 ± 28

Row | Sequence | TdT poly-dT extension signal
183 | ACAGA | 899 ± 79
184 | CGGCU | 341 ± 24
185 | CGUAC | 482 ± 33
186 | UCAGA | 821 ± 37
187 | AACUA | 675 ± 34
188 | GCGC | 946 ± 73
189 | UCGG | 302 ± 31
190 | AUCAG | 458 ± 47
191 | UUAC | 418 ± 28
192 | AAUGA | 403 ± 20
193 | AAUUU | 252 ± 27
194 | CCUUC | 341 ± 33
195 | ACAAG | 613 ± 60
196 | CGCCG | 324 ± 46
197 | CAGC | 1170 ± 110
198 | UAAGC | 1190 ± 89
199 | GAAGC | 1060 ± 81
200 | CCGGC | 929 ± 50
201 | GAAUU | 321 ± 24
202 | GCUUG | 230 ± 30
203 | AAAA | 1010 ± 74
204 | UGGA | 586 ± 52
205 | UGUGA | 362 ± 29
206 | CGUG | 298 ± 26
207 | GUAAC | 558 ± 40
208 | UGGU | 453 ± 25

Row | Sequence | TdT poly-dT extension signal
209 | AAAU | 568 ± 46
210 | GAAAC | 1000 ± 140
211 | CGGAG | 465 ± 66
212 | GAGGG | 362 ± 32
213 | UACGC | 1190 ± 92
214 | CCCGC | 1200 ± 97
215 | CACUG | 276 ± 22
216 | GUGAA | 729 ± 86
217 | CUUAC | 422 ± 38
218 | AACUU | 369 ± 22
219 | UACG | 231 ± 24
220 | UCGCU | 401 ± 25
221 | UUUAC | 399 ± 22
222 | GUUG | 156 ± 11
223 | UAAG | 401 ± 44
224 | CUCGU | 483 ± 44
225 | AUUC | 339 ± 23
226 | AAAGC | 1270 ± 67
